Source: PubChem (National Center for Advancing Translational Sciences (NCATS))
FBPA Giardia inh: blocks Giardia fructose-bisphosphate aldolase activity; A8B2U2; AID 2451; Potency, µM (titrated, usually from 59.6 µM), without a hit: top-dose activity, negative = inhibition, usual class: inhibitors; purified Giardia FBPA; hit rate 0.71% among 290,000; further: potency means the concentration at half of the fitted maximal effect; on the % scale 0 is the no-effect control and ±100 the full control effect; nearly all actives have a fitted effect of over 55% in size
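40 nM FBPA preincubated 10 min at RT with compound (up to 57.5 uM final), then substrate plus GAPDH/TPI/NAD/arsenate coupling and diaphorase/resazurin added. Fluorescence read after 20 min at RT, 525/598 nm.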
LmPK inhibitor: inhibitors of Leishmania mexicana pyruvate kinase. Q27686. purified LmPK, Kinase-Glo ATP luminescence, 1 h. Potency, µM (series often up to 57.5 µM), without a hit: at the top dose activity change, negative = inhibition, actives largely listed as inhibitors. hit rate 0.37% among 290,000; further: potency means the concentration at half of the fitted maximal effect; on the % scale 0 is the no-effect control and ±100 the full control effect
Target sequence (Q27686 whole entry, looked up): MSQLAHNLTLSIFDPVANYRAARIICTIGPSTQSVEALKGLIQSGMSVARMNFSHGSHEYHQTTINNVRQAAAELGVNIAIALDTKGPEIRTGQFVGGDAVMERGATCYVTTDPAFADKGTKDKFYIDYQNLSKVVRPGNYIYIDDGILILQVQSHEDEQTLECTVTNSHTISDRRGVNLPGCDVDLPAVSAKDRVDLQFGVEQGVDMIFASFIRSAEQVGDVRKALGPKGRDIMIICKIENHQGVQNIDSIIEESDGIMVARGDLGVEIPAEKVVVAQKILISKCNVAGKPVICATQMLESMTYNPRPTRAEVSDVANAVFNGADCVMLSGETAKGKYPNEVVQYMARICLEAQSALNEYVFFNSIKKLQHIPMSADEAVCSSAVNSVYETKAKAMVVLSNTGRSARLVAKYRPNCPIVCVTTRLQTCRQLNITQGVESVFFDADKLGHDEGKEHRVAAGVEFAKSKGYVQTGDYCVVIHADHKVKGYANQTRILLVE
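ATP generated from ADP (0.1 mM) and PEP (0.5 mM) by 0.1 nM LmPK over 1 h at room temperature (pH 7.2 imidazole buffer) was detected by coupled luciferase luminescence. Values were normalized to uninhibited and no-enzyme wells.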
TbPYK inhibitor: inhibitors of Trypanosoma brucei pyruvate kinase. Q57TT1. TbPYK enzyme, Kinase-Glo Plus ATP luminescence, 45 min. hit rate 0.12% among 410,000. Potency, µM (titrated, usually from 76.8 µM), for the others: at the highest dose activity, negative = inhibition, actives largely listed as inhibitors; further: potency means the concentration at half of the fitted maximal effect; on the % scale 0 is the no-effect control and ±100 the full control effect; nearly all actives have a fitted effect of over 50% in size
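Enzyme and substrate buffer are dispensed first and compound is pin-transferred. ADP at 130 uM final then starts the reaction, which runs 45 min at room temperature. Detection reagent is added for 10 min before luminescence is imaged.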
Sm TGR block: blocks Schistosoma mansoni thioredoxin glutathione reductase; purified TGR, DTNB reduction, TNB absorbance 405 nm; Potency, µM (top dose mostly 114 µM), inactives show at the highest dose activity change, negative = inhibition, hits mostly inhibitors; Q962Y6; hit rate 3% among 360,000; further: potency means the concentration at half of the fitted maximal effect; on the % scale 0 is the no-effect control and ±100 the full control effect; nearly all actives have a fitted effect of over 60% in size
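TGR 20 nM + NADPH 100 uM (dispensed conc.), cpd preinc 15 min RT; start with NADPH (500 uM addition) then DTNB (15 mM addition). Kinetic TNB absorbance, 405 nm filter. Four-parameter Hill fit across titration.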
Cycloheximide cs: counter-screen hit for Shiga toxin inhibitors, cycloheximide; cell reporter, cycloheximide protein synthesis inhibition counterscreen; max response, %; hit rate 12% among 300,000; AID 2314; in the data active means max response mostly above about 13%, no sharp cut-off; inactive means mostly below about 14%; further: read at 38.3 µM for the half of the compounds with a filed dose; 0% is about no effect
Shiga toxin inh: blocks Shiga toxin action in Vero cells; hit rate 9.2% among 290,000; inhibition, % at 38.7 µM; Vero cells, Shiga toxin protein synthesis inhibition reporter; in the data active means inhibition mostly above about 28%, no sharp cut-off; inactive means mostly below about 43%; further: 0% is about no effect
Numbers without * were called inactive; ? = inconclusive; · = no result shown; [ ] = dose if it differs, or a comment. This excerpt belongs to a sample that is enriched for hits. Unless noted, the call rests on the fitted dose curve; in most records, active means well fitted curve in the direction sought with a large enough effect; inconclusive means small, poorly fitted or top-dose-only effect, or another doubt; inactive means no such curve, though single readings can be large; an effect the other way counts as inactive or inconclusive.

SMILES	FBPA Giardia inh	LmPK inhibitor	TbPYK inhibitor	Sm TGR block	Cycloheximide cs	Shiga toxin inh
O=C(NCCc1ccccc1)c1ccc(Cn2c(SCc3ccccc3F)nc3cccnc32)cc1	·	·	4%	-9%	·	·
O=C(NC(=S)NC1CCCC1)c1ccccc1	·	-12%	1%	?	43*	67*
CCOC(=O)c1ccccc1NC(=O)c1cc2ccccc2o1	-1%	9%	4%	5%	6	65
O=C(N/C(=C\c1ccco1)C(=O)N1CCCC1CO)c1ccccc1 (stereo not drawn)	2%	0%	8%	35µM*	-3	-5
CCN(CC)C(=O)c1csc(Nc2ccc(C)cc2)n1	1%	-2%	-1%	4%	20*	49*
COC(=O)C1CN(C(=O)COc2cccc(C)c2C)c2ccccc2O1 (stereo not drawn)	-11%	3%	0%	11%	26*	44
NS(=O)(=O)c1ccc(N=Nc2c[nH]c(=O)c(O)c2)cc1	7.1µM*	?	?	8.9µM*	-3	-3
O=C(Nn1c(SCc2ccc(F)cc2)nc2ccsc2c1=O)c1ccccc1	6%	7%	12%	3%	28*	19
COc1ncc2nc(-c3ccc(F)cc3)c(=O)n(C3CC3)c2n1	10%	·	·	·	·	·
CCC(=O)N1CCN(c2ccc(NC(=O)c3ccc4ccccc4c3)cc2)CC1	-5%	-3%	4%	-2%	8	21
COc1ccc(-c2cc(C(C)=O)c(C)n2CCC(=O)Nc2ccc(C)c(Cl)c2)cc1	·	·	-6%[15.4 µM]	6%	·	·
CC(C)N(C(C)C)S(=O)(=O)c1ccc(Cl)nc1	4%	5%[11.5 µM]	-1%	3%	11	-9
COc1ccc(S(=O)(=O)N2CCCCC2)cc1NC(=O)c1ccc2ccccc2n1	-2%	2%	5%	0%	14	-7
CN(C)S(=O)(=O)c1ccc(NC(=O)CCCNC(=O)c2ccc(Cl)cc2)cc1	3%	1%	4%	-17%	-3	-2
N#Cc1nc(-c2ccccc2F)oc1NCc1ccccc1	-2%	8%	2%	3%	18*	26
CCN(c1ccc(NS(=O)(=O)c2cc(Cl)ccc2Cl)cc1)C(C)C	-24%	-2%	-18%	-14%	-4	-5
CCOC(=O)C1CCN(C(=O)C2CCN(c3nnc(C)c4c(C)n(-c5ccccc5)nc34)CC2)CC1	·	·	1%	10%	·	·
O=C(N/N=C/C(Cl)=C/c1ccccc1)c1ccccc1F	-12%	8%	-5%	8%	56*	80*
O=C(CCSc1ccccc1)Nc1nccs1	-2%	-5%	-6%	-16%	19*	36
CC(=O)c1ccc(NC(=O)C(C)Sc2nnnn2C)cc1 (stereo not drawn)	5%	2%	-5%	-5%	8	-7
COc1ccc(NC2=C(c3ccccc3)C(=O)c3ccccc32)cc1Cl	·	·	3%	-4%	·	·
Cc1cc(C)cc(NC(=O)C(NS(=O)(=O)c2cccc3nsnc23)c2ccccc2)c1 (stereo not drawn)	·	·	1%	-1%	·	·
COc1ccc(C(=O)N2N=C(c3cccs3)CC2c2ccccc2O)cc1 (stereo not drawn)	·	-2%	-2%	-2%	9	14
CC1CN(C(=O)N2CCC(C(=O)NCCCc3ccccc3)CC2)c2ccccc2O1 (stereo not drawn)	·	·	-7%	-9%	·	·
CC(=O)N1CCCC(c2cc(C(=O)Nc3ccccc3)no2)C1 (stereo not drawn)	·	·	-14%	·	·	·
SMILES	FBPA Giardia inh	LmPK inhibitor	TbPYK inhibitor	Sm TGR block	Cycloheximide cs	Shiga toxin inh
Cc1ccc(C(=O)Nc2c(C)nc3ccccn3c2=O)cc1	·	·	-8%	8%	·	·
Cc1cc(=O)oc2cc(NC(=S)NCc3ccccn3)ccc12	-13%	-1%	-12%	8%	17	34*
c1ccc(-c2noc(CC3CCCCC3)n2)cc1	3%	-5%	-1%	0%	31*	48*
N/C(=N\OS(=O)(=O)c1ccccc1)c1cccnc1	3%	-2%	-14%	2%	1	-1
CN1CCN(C(=O)c2cc(-c3ccccc3)on2)CC1	1%	-4%	4%	0%	38*	109*
Cc1cc(O)c(-c2ccnc3cc(-c4ccccc4)nn23)cc1Cl	·	·	0%	-8%	·	·
CCOC(=O)c1c(C)oc2c1c(C=NCC1CCCO1)c(O)c1ccccc12 (stereo not drawn)	?	1%	1%	-17%	-3	-11
O=C(CNc1ccccc1)N/N=C/c1ccc([N+](=O)[O-])cc1	4%	3%	-11%	4%	9	-3
Cc1cc(C(=O)CSc2nnnn2-c2ccc(O)cc2)c(C)n1C	5%	0%	7%	-22%	25*	66*
CC(C)c1ccc(N2CCN(C(=O)c3ccccc3NC(=O)/C=C\C(=O)O)CC2)cc1	-3%	1%	-28%	40µM*	1	10
Cc1cccc(C2=N/C(=C\c3cccnc3)C(=O)O2)c1	2%	7%	3%	-16%	1	-3
COc1cccc(C(=O)Nc2sc3c(c2C(=O)O)CCCC3)c1	-25%	3%	0%	-14%	37*	104*
O=C(O)CCC(=O)c1ccc2c(c1)OCCO2	0%	-3%	4%	-16%	8	10
O=C(Nc1ccc2oc(-c3ccccc3)nc2c1)c1cccnc1	0%	2%	-11%	-15%	39*	54*
CC1=NN(C(=O)c2ccncc2)C(=O)C1N=Nc1ccc2ccccc2c1 (stereo not drawn)	·	·	-28%	·	·	·
CC1CCN(C(=O)/C(=C\c2cccs2)NC(=O)c2ccccc2)CC1	-11%	-4%	-12%	4µM*	-1	21
CC(C)N1CC2=C(OC(N)=C(C#N)C2c2cccnc2)/C(=C/c2cccnc2)C1 (stereo not drawn)	?	-1%	-2%	-20%	-2	-19
CCN(CC(=O)Nc1cc(Cl)ccc1C)C(=O)c1ccc2c(c1)NC(=O)C(C)S2 (stereo not drawn)	·	·	-1%	10%	·	·
CC(=O)NCc1cc(Cl)c2cccnc2c1O	·	·	·	-21%	·	·
CCOc1ccc(C(=O)N2CC(=O)Nc3ccc(C)cc3C2c2ccc(F)cc2)cc1OCC (stereo not drawn)	·	·	2%	1%	·	·
C/C(=N\NC(=O)c1cc(O)cc(O)c1)c1ccc(NC(=O)Cc2ccccc2)cc1	·	23%	-2%	8%	22*	70*
Cc1c(C(=O)N2CCN(C(=O)c3ccco3)CC2)sc2nc(-c3ccc(F)cc3)cn12	4%	-5%	-8%	-28%	-2	-6
O=C(CSc1nc2ccccc2o1)Nc1nc2c(s1)CCCC2	·	·	0%	·	·	·
CC1CCN(C(=O)c2ccc3c(c2)OCCO3)CC1	1%	0%	-3%	0%	46*	55*
O=[N+]([O-])c1ccc(CN2CCN(c3nc4ccccc4s3)CC2)cc1	-5%	8%	2%	?	12*	24
